Source: PubChem
In the library only some 19% were active in any assay of this set; here they are far more common.
IL1B secr inh: inflammasome signaling inhibition, IL-1 beta readout. activity change, % at 57.5 µM. THP-1 LPS/ATP IL-1B secretion, AlphaLISA, 16 h; stronger effect = lower value. 4.7% of 360,000 active; in the data active means activity change below about -50%; inconclusive means mostly about -30% to -49%
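THP-1 cells pretreated 1 hr with compounds (up to 57.5 uM final), then stimulated with LPS (250 ng/mL final) plus ATP (1.25 mM final); secreted IL-1B measured by AlphaLISA after 16 hr, decreased signal indicating inhibition.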
HT1080 IDH1KD tx: HT-1080 IDH1 knockdown cell toxicity (counter line); HT-1080 IDH1 knockdown viability, ATP luminescence, 48 h; Potency, µM (titrated, usually from 46.1 µM), for the others: at the top dose activity, negative = toxicity, actives largely listed as cytotoxic; 2% of 360,000 active;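 further: potency means the concentration at half of the fitted maximal effect; 0% = DMSO wells and -100% = cell-free medium wells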
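Assay cells: HT-1080 with IDH1 knockdown, 750 per well, RPMI/5% FBS. Exposure: 48 h at 37 °C following 2 h pre-incubation. Read: CellTiter-Glo luminescence; fitted concentration-response, curve class assigned.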
TDP1 cell noCPT: qHTS for Inhibitors of human tyrosyl-DNA phosphodiesterase 1 (TDP1): qHTS in cells in absence of CPT. DT40 Tdp1-/- hTDP1 cells, no CPT, ATP luminescence, 48 h. Potency, µM (top dose mostly 46.2 µM), for the others: at the highest dose activity change, negative = growth inhibition, hits mostly inhibitors. 15% of 420,000 active. AID 686978, 2013; further: potency means the concentration at half of the fitted maximal effect; nearly all actives have a fitted effect of over 55% in size
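Compound effects on proliferation are scored in DT40 Tdp1-/-;hTDP1 cells in the absence of CPT. ATP levels (CellTiter-Glo luminescence) are recorded after a ≥48 hr, 37 °C incubation.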
HT1080NT lethal: kills 2HG-producing HT-1080-NT fibrosarcoma cells; HT-1080-NT fibrosarcoma viability, CellTiter-Glo ATP luminescence, 48 h; Potency, µM (series often up to 46.1 µM), inactives show at the highest dose activity, negative = less viability, hits mostly cytotoxic; 1.6% of 360,000 active;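 further: NT is the 2HG producing partner of a matched IDH1 knockdown line; potency means the concentration at half of the fitted maximal effect; 0% = DMSO-treated cells and -100% = media-only wells without cells; nearly all actives have a fitted effect of over 55% in size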
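HT-1080-NT; 750 cells/well; 5% FBS RPMI; 48 h compound, 37 degrees C; CellTiter-Glo luminescence; curve fitting and curve-class assignment.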
DT40 TDP1 CPT: growth inhibition of DT40 Tdp1-/-;hTDP1 cells with camptothecin (screen for TDP1 inhibitors); chicken DT40 Tdp1-/-;hTDP1 cells + 20 nM CPT, ATP luminescence, 48 h; Potency, µM (highest dose often 46.2 µM), inactives show at the highest dose activity change, negative = growth inhibition, actives largely listed as inhibitors; 12% of 420,000 active; AID 686979; further: potency means the concentration at half of the fitted maximal effect; nearly all actives have a fitted effect of over 55% in size
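Cell growth measured by CellTiter-Glo luminescence after a minimum 48 h, 37 C compound exposure with 20 nM CPT in Tdp1-knockout DT40 cells stably expressing hTDP1, seeded 400/well; qHTS titration format.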
* marks the source's active call; other numbers are inactive results; i = inactive; ? = inconclusive; nt = no result shown; [ ] = another dose, or the depositor's remark. Unless noted, the call rests on the fitted dose curve; in most records, active means well fitted curve in the direction sought with a large enough effect; inconclusive means small, poorly fitted or top-dose-only effect, or another doubt; inactive means no such curve, though single readings can be large; an effect the other way counts as inactive or inconclusive. Unless noted, on the % scale 0 is the no-effect control and ±100 the full control effect.

SMILES | IL1B secr inh | HT1080 IDH1KD tx | TDP1 cell noCPT | HT1080NT lethal | DT40 TDP1 CPT
Cc1cccc(-n2ncc3c(=O)[nH]c(SCC(=O)N4CC(=O)Nc5ccccc54)nc32)c1 | 47 | 7% | 16µM* | 1% | ?
FC(F)(F)c1cc(Cc2nc3ccccc3n2C(CCc2ccccc2)c2nc3ccccc3[nH]2)cc(C(F)(F)F)c1 (centres undefined) | 5 | ? | 7.3µM* | 21µM* | 7.3µM*
CN1CCc2c(sc3c2c(=O)n(-c2ccccc2)c2n[nH]c(=S)n32)C1 | 2 | -8% | -13% | -5% | -12%
CCn1c(C)[n+](Cc2ccccc2)c2ccc(C(=O)OC)cc21 | -12 | -3% | -25% | -1% | 2%
COc1ccc(C(=O)Nc2noc3ccccc23)cc1 | nt | nt | -30% | nt | -3%
COc1ccccc1N1CCN(c2nc(CNC(=O)C3CCOC(C)(C)C3)nc3ccccc23)CC1 (centres undefined) | nt | nt | 16µM* | nt | ?
CCN1C(=O)[C@H]2[C@@H](c3ccc(C(F)(F)F)cc3)N[C@]3(CCCN(Cc4ccc(F)cc4)C3=O)[C@H]2C1=O | 2 | -5% | 9.2µM* | -2% | 21µM*
Cc1ccc(Cc2c(-c3ccc(F)cc3)nc3c(Cl)cc(C(F)(F)F)cn23)cc1 | 12 | -7% | -15% | -11% | -30%
CCOc1ccc(S(=O)(=O)N2CCC(C(=O)NC3CCCCC3)CC2)cc1 | i | 1% | ? | -5% | -13%
O=C(CSc1ncc(-c2ccccc2)n1CC1CCCO1)N1CCCCC1 (centres undefined) | -14 | -18% | -16% | -14% | -9%
Cc1cc(S(=O)(=O)NCc2ccccc2)ccc1OCC(=O)NCc1ccccn1 | -6 | -5% | -25% | -3% | -10%
CCCN(CC(=O)Nc1ccccc1C)CC(=O)Nc1ccc(Br)cc1F | -23 | -15% | -19% | -16% | -26%
Fc1cnc(N/N=C/c2ccc(-c3ccc(Br)cc3)o2)nc1N1CCOCC1 | 50 | -10% | 3% | 1% | 11%
Cc1ccc2c(c1)C1(C)C(C(C)(C)N2C=O)C1(Cl)Cl (centres undefined) | -6 | 1% | 10µM* | -6% | -23%
CC(=O)O[C@H]1C[C@@]2(C)[C@@H](C[C@@H](O)[C@H]3[C@@]4(C)CC[C@@H](O)[C@@H](C)C4CC[C@@]32C)/C1=C(\CCC=C(C)C)C(=O)O (some centres undefined) | 13 | 17% | -21% | ? | -17%
O=C(NNC(=O)C(c1ccccc1)c1ccccc1)c1ccccn1 | -68* | ? | 2.3µM* | ? | 2.9µM*
CCCCCCCCCn1c2c(c(=N)c3c1CCC3)CCC2 | -97* | ? | 0.018µM* | 1.5µM* | 0.058µM*
CCSc1ccc(-c2nn(-c3ccccc3)cc2/C=C(/C#N)C(=O)NCCCOC)cc1 | 19 | 0% | 1% | -1% | -5%
COc1ccc(OC)c(CCNC(=O)C(C)n2c(C)c3cnn(-c4ccccc4)c(=O)c3c2C)c1 (centres undefined) | nt | nt | ? | nt | 21µM*
CCN(C(=O)c1cc(Cl)ccc1OC)c1ccccc1C | 29 | 4% | 21µM* | -3% | ?
Cc1cc(NC(=O)/C=C/c2cccc(Cl)c2)n(-c2nc3ccccc3[nH]2)n1 | 27 | -9% | 12µM* | -4% | -92%
COCC1CCCN(Cc2cn(-c3ccccc3F)nc2-c2cc(C)sc2C)C1 (centres undefined) | 0 | 1% | 18µM* | 9% | 16µM*
CC(C)(C)n1nc(-c2ccc(F)cc2)c2c(N)ncnc21 | -25 | ? | 16µM* | ? | 23µM*
COc1cccc(NC(=S)NC(=O)/C=C/c2ccco2)c1 | 32 | 6.5µM* | 15µM* | 21µM* | 18µM*
O=C(NC1CCCc2ccccc21)c1cccc(S(=O)(=O)N2CCOCC2)c1 (centres undefined) | -9 | 7% | ? | 0% | -22%
SMILES | IL1B secr inh | HT1080 IDH1KD tx | TDP1 cell noCPT | HT1080NT lethal | DT40 TDP1 CPT
Cc1nc2cc(NC(=O)[C@@H]3C[C@@H](Sc4ccccn4)CN3Cc3ccc(F)cc3F)ccc2s1 | nt | nt | -9% | nt | -1%[9.04 µM]
CCOC(=O)C1=CN(c2cccc(F)c2)C=C(C(=O)OCC)C1c1cc(OC)c(O)c([N+](=O)[O-])c1 | -23 | ? | -15% | ? | ?
Cc1cc(C)c(C(=O)NCc2nc(-c3cccc(NC(=O)C4CCCN(C)C4)c3)oc2C)[nH]1 (centres undefined) | nt | nt | ? | nt | -2%[9.04 µM]
CN(C)CC(C)(C)CNC(=O)c1cnn(-c2ncc3c(n2)-c2ccccc2CC3)c1-c1ccco1 | nt | nt | ? | nt | -20%
O=C(/C=C/c1ccco1)NCCc1ccccc1 | 5 | 10% | -27% | 16% | 5%
COc1ccc(C(CNC(=O)c2ccc(Cl)c(NC(=O)c3cccs3)c2)N2CCCC2)cc1 (centres undefined) | ? | -7% | ? | -7% | ?
O=C(CSc1ncccn1)Nc1ccc(Cl)c(S(=O)(=O)N2CCOCC2)c1 | 5 | 9% | -22% | 10% | -5%
Cc1cc2ccccc2c[n+]1C1CCCCC1 | nt | nt | 0.71µM* | nt | 1.4µM*
CCc1cccc(NC(=O)CSc2ncccc2C(=O)Oc2ccccc2Cl)c1 | nt | nt | -19% | nt | -11%
O=C(NC1CCCCCC1)c1ccc(CS(=O)Cc2ccccc2Cl)o1 (centres undefined) | -54* | -13% | ? | -17% | ?
C=CCSc1cc(C)nc2c(-c3ccccc3)c(C)nn12 | 13 | ? | ? | ? | ?
O=S(=O)(c1ccc(F)cc1)c1nc(-c2ccc(F)cc2)oc1NCCN1CCOCC1 | ? | -6% | -19% | -5% | -13%
COc1ccc(N(CC(=O)Nc2ccc(OC)cc2OC)S(=O)(=O)c2ccccc2)cc1 | 14 | ? | 18µM* | -24% | 23µM*
COc1cccc(S(=O)(=O)Nc2ccc3c(c2)[C@@H]2C[C@@H](CC(=O)NCc4ccc(Cl)cc4)O[C@@H](CO)[C@@H]2O3)c1 | 44 | 6.5µM* | 16µM* | 8.2µM* | 18µM*
O=C(/C=C/c1ccc(Cl)cc1)c1cccnc1 | ? | ? | 8.2µM* | -20% | 5.8µM*
O=C(OCn1ncc(Br)c(Br)c1=O)c1ccccc1Cl | -100* | 6.5µM* | 1.5µM* | 8.2µM* | 1.2µM*
Cc1ccc(-c2nnc3c4ccccc4c(C)nn23)cc1S(=O)(=O)N1CCN(C)CC1 | 21 | -8% | -28% | 3% | ?
CN(C)C(=O)c1ccc(-c2nnc(OCc3nc4ccccc4n3C)c3ccccc23)cc1 | 14 | 0% | 19% | 6% | 0%
COc1ccc(Cl)cc1NC(=O)C1CCCN(c2cc(C)nc3ncnn23)C1 (centres undefined) | 11 | -13% | ? | 3%[9.24 µM] | ?
Clc1ccc(Cn2ncc3c(NCc4ccco4)ncnc32)c(Cl)c1 | 12 | ? | ? | ? | ?
COC(=O)c1ccc(OC(=O)c2ccc(OC)cc2)c(OC)c1 | 0 | -1% | 2% | 14% | -12%
NCC(=O)Nc1ccc(Cl)cc1C(=O)c1ccc[nH]1 | 5 | -26% | 0.12µM* | -11% | 0.16µM*
CCn1c2c(c(=O)n3ncc(C(=O)Nc4cc(Cl)ccc4C)c13)CN(Cc1ccc(OC)cc1)CC2 | nt | nt | 21µM* | nt | ?
CCOn1c(=O)c(-c2cccs2)[n+]([O-])c2ccccc21 | ? | 0% | -9% | -1% | -10%
CC(=O)c1ccc(NC(=O)Cn2c(-n3nc(C)cc3C)nc(C)cc2=O)cc1 | nt | nt | 18µM* | nt | ?
